OTUD3 block = inhibitors of human OTUD3 deubiquitinase; inhibition, % at 25 µM; purified OTUD3, Ub-rhodamine fluorescence, 2 h; Q5T2D3; 47,000 tested, 0.7% active
USP30 block = human USP30 deubiquitinase inhibition; inhibition, % at 25 µM; Q70CQ3; AID 1645860; purified USP30, Ub-rhodamine cleavage fluorescence; 47,000 tested, 5.3% active
USP28 inh = human USP28 deubiquitinase inhibition. Q96RU2. inhibition, % at 25 µM. purified USP28, Ub-rhodamine cleavage fluorescence, 30 min. 47,000 tested, 3% active
USP17 block = blocks human USP17 ubiquitin-rhodamine cleavage; A8MUK1; purified USP17, Ub-rhodamine cleavage fluorescence, 3 h; inhibition, % at 50 µM; 47,000 tested, 6.5% active; AID 1645855
Target sequence (A8MUK1 whole entry, looked up): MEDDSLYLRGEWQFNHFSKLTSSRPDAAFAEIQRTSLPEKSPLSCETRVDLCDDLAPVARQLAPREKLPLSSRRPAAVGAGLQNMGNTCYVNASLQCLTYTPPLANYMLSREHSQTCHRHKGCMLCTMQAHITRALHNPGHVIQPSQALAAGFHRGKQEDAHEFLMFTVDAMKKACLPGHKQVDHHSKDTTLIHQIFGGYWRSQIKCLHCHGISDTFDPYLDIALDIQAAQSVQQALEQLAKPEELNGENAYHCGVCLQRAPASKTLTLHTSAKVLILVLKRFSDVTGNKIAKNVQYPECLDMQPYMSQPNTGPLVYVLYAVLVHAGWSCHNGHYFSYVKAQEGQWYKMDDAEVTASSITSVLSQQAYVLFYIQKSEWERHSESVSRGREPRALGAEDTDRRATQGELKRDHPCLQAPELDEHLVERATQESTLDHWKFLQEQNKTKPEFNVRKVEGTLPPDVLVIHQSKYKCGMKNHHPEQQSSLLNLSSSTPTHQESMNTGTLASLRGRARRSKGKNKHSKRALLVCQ
Large screens that a line does not name were inactive. Hits are enriched below; roughly 12% of the tested compounds scored in any of these assays. Cut-off read from the data, not from the text of the source: active = inhibition above about 30%; inactive = the rest.

Cc1cc(=O)oc2cc(NC(=O)c3ccccc3C(=O)O)ccc12	none (no result: USP30 block, USP28 inh)
O=C(CSc1nc2ccccc2[nH]1)Nc1ccc2c(c1)OCCO2	USP28 inh 45.8
Cc1cccc(NC(=O)CSc2ccc(-c3nc(C)no3)cn2)c1	none
Cc1ccc(C2/C(=C(\O)c3ccc(F)cc3)C(=O)C(=O)N2c2nc3ccc(F)cc3s2)cc1 (stereo not drawn)	none (no result: USP17 block)
CCOc1ccc(-n2nnnc2-c2ccccn2)cc1	USP30 block 31
Cc1ccc2c(c1)OCC(=O)N2Cc1nc(-c2ccc(F)cc2)no1	none
O=C(NCCc1cccc(F)c1)c1nc2c(s1)CCCN2C(=O)C1CC1	USP28 inh 36.8
CC1CC1c1nnc(C2(c3ccccc3)CCOCC2)o1 (stereo not drawn)	none
CCC(C)NC(=O)Cn1c(=O)n(-c2ccccc2)c(=O)c2ccc(C(=O)NCc3ccco3)cc21 (stereo not drawn)	OTUD3 block 31.8, USP30 block 73.2, USP28 inh 38.7
CC(C)(C)c1ccc(C(=O)Nc2ccc([C@@H](O)[C@H]3COCC(=O)N3)cc2)cc1	USP28 inh 47
CN1CC(=O)N(C2CCCNC2)Cc2c1ncnc2N1CCCCC1 (stereo not drawn)	none
CC(=O)NC(Cc1ccccc1C)C(=O)NC1CCN(C(=O)C2CC2)CC1 (stereo not drawn)	none
Cc1ccc(-n2nc(C)c3c2NC(=O)CC3C(=O)c2cc3ccccc3o2)cc1C (stereo not drawn)	USP17 block 74
Cc1ccccc1NC(=O)C(NS(=O)(=O)c1ccc2c(c1)OCCO2)C(C)C (stereo not drawn)	USP17 block 40
CC(Oc1ccc(F)cc1)C(=O)Nc1ccccc1Br (stereo not drawn)	none
O=C(CCn1c(=O)c2ccccc2n(Cc2cc(=O)n3ccccc3n2)c1=O)NCCc1ccc(Cl)cc1	USP30 block 61.4, USP17 block 48.4
O=C(c1cscn1)N1CCC2(CC1)CC1(CO2)Nc2ccccc2-n2cccc21 (stereo not drawn)	USP17 block 71.4
O=S(=O)(Cc1noc(-c2ccccc2)n1)c1ccc(F)cc1	none (no result: USP30 block, USP28 inh)
COc1cccc2c1C(=O)c1ccc3c(c1C2=O)C(=O)CC(C)(O)C3 (stereo not drawn)	USP17 block 62
CCOC(=O)CSc1nnc(-c2cnn(-c3ccccc3)c2N)o1	USP17 block 58
COc1ccc(Oc2nc(F)c(Cl)c3c2N(CC2CCCO2)CCS3(=O)=O)cc1 (stereo not drawn)	USP17 block 33
CCc1cc2c(cc(C(=O)OC)n2CC(=O)Nc2ccc(C)cc2Cl)s1	USP17 block 53
COc1ccc(/C=C/C(=O)Nc2cc(C)ccn2)cc1	USP28 inh 46.3
CCCN(c1ccccc1)S(=O)(=O)c1ccc2nnc(C)n2c1	none
O=C(/C=C/c1ccc(F)cc1)N1CCCc2ccccc21	none
COc1ccccc1NC(=O)c1ccc(-c2csc(C)n2)cc1	USP17 block 41 (no result: USP30 block, USP28 inh)
CCc1nc(N2CCCC2=O)sc1C(=O)Nc1cccc(C(C)=O)c1	USP28 inh 52.3
Cc1ccc(-c2cc(C#N)c(=O)n(Cc3ccc(F)cc3)c2)cc1	USP17 block 41
Cc1cc(NC(=O)CSc2nnc(COc3ccc(Cl)cc3)o2)no1	none
CC(C)C12CN3CC(C(C)C)(CN(C1)C3c1ccc([N+](=O)[O-])o1)C2=O (stereo not drawn)	none
CC(=O)Nc1ccc(S(=O)(=O)NCCn2c(C)cc3ccccc32)cc1	USP17 block 34
Cc1ccc(C(=O)Nc2ncc3c(n2)CC(C)(C)CC3=O)cc1	USP30 block 37.3
Cc1ccc2cc(CCNC(=O)COc3ccc(Cl)cc3)c(=O)[nH]c2c1	USP17 block 37
COc1ccc(C(=O)CSc2nnc3n(Cc4ccc(C)cc4)c(=O)c4ccccc4n23)cc1OC	USP30 block 45.4
COc1cccc(NC(=O)C(c2ccccc2)N2Cc3ccccc3C2=O)c1 (stereo not drawn)	none
Cc1onc(C(C)C)c1C(=O)N[C@H]1CC[C@]2(CCC(=O)N2)[C@@H](c2ccccc2)C1	none
O=C(NCc1cccc(NC(=O)C2CC2)c1)Nc1cccc2ccccc12	OTUD3 block 42, USP17 block 54
Cc1cccc(-c2nc3c4cnn(-c5ccc(Cl)cc5)c4ncn3n2)c1	none
CN1CCN(C(=O)CN2CCC3(CCC2=O)NC(=O)c2ccccc2O3)CC1 (stereo not drawn)	none
Cc1cc(N2CCN(c3ncccn3)CC2)nc2ccc(NC(=O)c3ccncc3)cc12	USP17 block 71.5
CCn1cc(-c2cc(C(=O)Nc3cnn(Cc4cccc(F)c4)c3)c3ccccc3n2)cn1	USP17 block 63
CC(=O)O[C@H]1CC[C@]2(C)[C@H]3Cc4c(O)cc5c(c4O[C@]3(C)CC[C@H]2C1(C)C)CNC5=O	USP17 block 34.2
Cc1nc2c(nnn2C[C@H]2CCCN2C(=O)c2ccc(Cl)cc2)c(=O)[nH]1	none
Cc1ccc(CNC(=O)c2cnn(-c3ccc([N+](=O)[O-])cc3)c2C2CCNCC2)cc1	USP30 block 44.4
O=C(OCC(=O)N1CCCc2ccccc21)c1c(F)cccc1Cl	USP30 block 31
CCN1C[C@H]2CCN(C(=O)NCCc3ccc(F)cc3)CC[C@H]2S1(=O)=O	none
CCOC(=O)C(C)Sc1nc(=O)n2cccc(C)c2n1 (stereo not drawn)	USP30 block 30.2
O=C(CSc1nnnn1-c1ccccc1)NC(C(=O)O)(c1ccccc1)c1ccccc1	none
CCc1cc2c3c([nH]c2cc1S(=O)(=O)NCc1ccccc1)CCCC3=O	none
CNS(=O)(=O)c1cc(C(=O)NCc2ccccc2)ccc1Cl	none
Cc1nc(Nc2ncc(C)s2)cc(C2CN(C(=O)Cc3ccccc3)CCO2)n1 (stereo not drawn)	USP30 block 55, USP17 block 38
CCCCCCCc1cc(OC(=O)c2c(CCCCCCC)cc(O)cc2O[C@@H]2O[C@H](CO)[C@@H](O)[C@H](O)[C@H]2O)cc(O)c1C(=O)O	OTUD3 block 101.5, USP30 block 110.5, USP28 inh 102.0, USP17 block 102.2
COc1ccc(S(=O)(=O)c2cnc3ccc(Cl)cc3c2NCc2ccccc2)cc1	USP30 block 30
N#CCCc1c(-c2ccccc2)nc2[nH]c3ccccc3n2c1=O	none
O=C(Nc1cccc(Cl)c1)N1CC[C@@H]2CN(Cc3cccnc3)S(=O)(=O)[C@@H]2CC1	none (no result: USP17 block)
O=C(CSc1nc(=O)n2ccccc2n1)Nc1ccccc1	none
Cc1ccc(-n2cc(C(=O)N3CCc4ccccc4C3)nn2)cc1	none
O=C(CSc1n[nH]c(-c2ccccc2Cl)n1)Nc1ccc2c(c1)OCCO2	USP28 inh 38.1
O=[N+]([O-])c1ccc(C(c2ccc[nH]2)c2ccc[nH]2)cc1	USP17 block 37
Cc1cccc(Cc2nc(CC(=O)Nc3ccc(F)cc3F)n[nH]2)c1	none
